The source of these data is PubChem BioAssay (NCATS).

The term viability denotes a read-out of living cells in per cent, often relative to untreated cells.

Structures are written as SMILES. Several values for one entry are separate records, joined by “and”; a condition that tells them apart may be missing. Identical values can stand only once. Inconclusive results are not listed. Values without a mark were called inactive. Activity calls are given as the source filed them. Calls come from the whole dose curve; as a rule, active = well fitted curve in the direction sought with a large enough effect; inconclusive = small, poorly fitted or top-dose-only effect, or another doubt; inactive = no such curve, though single readings can be large; an effect the other way counts as inactive or inconclusive.

Test [1] deals with Cellular tumor antigen p53 (Homo sapiens) (UniProt P04637). Put plainly: Primary qHTS for small molecule compounds that upregulate eGFP-tagged delta133p53alpha (in N-terminal) cells. (AID 2060322).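 For activation: series mostly up to about 56 µM; 0% = DMSO vehicle and 100% = reference activator.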 Note: nearly all actives have a fitted effect of over 75% in size. Note: potency is the fitted concentration of half-maximal effect. Conditions: NCI-H358 eGFP-delta133p53alpha fluorescence, 24 h; activation: hits give high values. An outline of the steps:
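NCI-H358 cells pre-induced 24 h with 10 ng/ml doxycycline to express N-terminal eGFP-delta133p53alpha, then dosed 24 h at 37C without doxycycline; fixed, Hoechst-stained, GFP intensity by laser scanning cytometry, normalized to DMSO (0%) and 57.5 uM 5-azacytidine (100%).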
On the technique in general: In qHTS, concentration-response curves come from the screen itself.

Test [2] has as its target Aldehyde dehydrogenase, mitochondrial (Homo sapiens) (UniProt P05091). In words: qHTS for Inhibitors of the Aldehyde Dehydrogenase Family (ALDH2) Primary screen (AID 2061308).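 Note: plate controls were vehicle for no effect and reference inhibitor for full effect; nearly all actives have a fitted effect of over 55% in size.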
The target of test [3] is Retinaldehyde dehydrogenase 3 (Homo sapiens) (UniProt P47895). In words: qHTS for Inhibitors of the Aldehyde Dehydrogenase Family (ALDH1A3) Primary screen (AID 2061315).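 Note: plate controls were DMSO vehicle for no effect and reference inhibitor for full effect.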
Test [4] in a line: BET inhibitor-based combinations targeting novel dependencies in MECOM-rearranged (r) AML: SET-2 cell line (AID 2202231).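 For viability: plate controls were DMSO treated cells for no effect and wells without cells for full effect.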 Note: nearly all actives have a fitted effect of over 35% in size. Note: potency is the fitted concentration of half-maximal effect. Conditions: SET-2 AML cells viability, CellTiter-Glo luminescence, 48 h; viability: hits give low values, concentration not given here. An outline of the steps:
(§1)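 AML cell lines seeded at 500 cells/well, treated with 11-point dose curves for 48 h. Viability by CellTiter-Glo luminescence, normalised to DMSO and empty wells; activity expressed as AUC and per-cell-line Z-transformed AUC.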
A general note: Cellular ATP, detected with luciferase, serves as a proxy for viable cell number.

Test [5] is described as follows: BET inhibitor-based combinations targeting novel dependencies in MECOM-rearranged (r) AML: OCI-AML3 cell line (AID 2202232). Note: nearly all actives have a fitted effect of over 35% in size. Note: potency is the fitted concentration of half-maximal effect. Conditions: Potency: OCI-AML3 viability. Put shortly:
as §1

Test [6] can be described thus: BET inhibitor-based combinations targeting novel dependencies in MECOM-rearranged (r) AML: HNT-34 cell line (AID 2202234). Note: nearly all actives have a fitted effect of over 35% in size. Note: potency is the fitted concentration of half-maximal effect. An outline of the steps:
(§2)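 Cells at 500/well were exposed for 48 hr to MIPE v5.0 drugs as 11-point dose curves. Viability was read by CellTiter-Glo luminescence and normalized to DMSO and empty-well controls. Activity was expressed as AUC and per-cell-line Z-AUC.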

Test [7] in a line: BET inhibitor-based combinations targeting novel dependencies in MECOM-rearranged (r) AML: UCSD-AML1 cell line (AID 2202235). Note: nearly all actives have a fitted effect of over 40% in size. Note: potency is the fitted concentration of half-maximal effect. Put shortly:
as §2

Test [8] in a line: BET inhibitor-based combinations targeting novel dependencies in MECOM-rearranged (r) AML: AML-191 cell line (AID 2202236; note: nearly all actives have a fitted effect of over 35% in size; note: potency is the fitted concentration of half-maximal effect). An outline of the steps: as §1
A short description of test [9]: BET inhibitor-based combinations targeting novel dependencies in MECOM-rearranged (r) AML: AML-194 cell line (AID 2202237; note: nearly all actives have a fitted effect of over 40% in size; note: potency is the fitted concentration of half-maximal effect). An outline of the steps: as §1
Test [10] can be described thus: BET inhibitor-based combinations targeting novel dependencies in MECOM-rearranged (r) AML: MV-4-11 cell line (AID 2202233). Note: nearly all actives have a fitted effect of over 45% in size. Note: potency is the fitted concentration of half-maximal effect. Put shortly:
as §2

Chain of Cellular tumor antigen p53 (Homo sapiens) (P04637 whole entry, looked up): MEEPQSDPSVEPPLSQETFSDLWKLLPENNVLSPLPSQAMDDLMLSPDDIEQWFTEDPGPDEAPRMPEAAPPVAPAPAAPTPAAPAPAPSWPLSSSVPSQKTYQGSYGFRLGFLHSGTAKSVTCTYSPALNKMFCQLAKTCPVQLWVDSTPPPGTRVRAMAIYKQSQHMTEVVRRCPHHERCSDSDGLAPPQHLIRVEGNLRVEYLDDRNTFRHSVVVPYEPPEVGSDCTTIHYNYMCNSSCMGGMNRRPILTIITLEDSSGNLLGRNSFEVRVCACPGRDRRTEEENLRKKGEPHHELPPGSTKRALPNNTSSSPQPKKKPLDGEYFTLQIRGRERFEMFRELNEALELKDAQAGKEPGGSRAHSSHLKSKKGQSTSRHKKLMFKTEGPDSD

For `Cc1[nH]nc(C(F)(F)F)c1Cc1sc2c(c1C(=O)N1C[C@](C)(O)CO1)c(=O)n(C)c(=O)n2C(C)C`, in [1], the activation is -10.3%. In addition, the Potency result in [2], in test [3], in test [5], in test [6], in [7] and in [8] was “inactive” in each case. The Potency entry in test [9] is “inactive”. In addition, the viability in test [4] is 110%.
With `COc1ccc(-c2c(-c3ccc(O)cc3O)n[nH]c2C)cc1`, the activation in [1] is -3.77%. The Potency entry in [2], in test [3], in test [5], in [10], in test [7] and in test [8] was “inactive” each time. In addition, in test [9], the Potency entry was “inactive”. For the same molecule, the viability in test [4] is 84%.
Consider `CCNC(=O)[C@H]1O[C@@H](n2cnc3c(N)nc(NCCc4ccc(CCC(=O)O)cc4)nc32)[C@H](O)[C@@H]1O`, for which, in test [1], the activation is -4.46%. The Potency entry in test [2], in test [3], in [5], in [6], in test [7] and in test [8] was “inactive” throughout. In test [9], the Potency result was “inactive”. The viability in test [4] was 115%.
Regarding `CC[C@@H]1C(=O)N(C)c2cnc(Nc3ccc(C(=O)NC4CCC(N5CCN(CC6CC6)CC5)CC4)cc3OC)nc2N1C(C)C` (stereo partly drawn), the activation in [1] was -21.7%. Further, the Potency result in [2] and in [3] was “inactive” in each case. In addition, the Potency in test [4] was 0.148 µM (active); in test [5], 0.059 µM (active); in test [10] it was 0.118 µM (active); in test [7], 0.166 µM (active); in test [8], 0.166 µM (active); in [9] it was 0.0934 µM (active).
Turning to `COc1ccc(-c2cc3c(C)nc(N)nc3n(C3CCC(OCCO)CC3)c2=O)cn1` (stereo not drawn), the activation in test [1] is 3.45%. Besides, the Potency entry in [2] and in [3] was “inactive” throughout. Further, the Potency in test [4] is 1.66 µM (active); in [5] it was 0.417 µM (active); in test [10], 0.296 µM (active); in test [7] it was 0.105 µM (active); in test [8], 0.296 µM (active); in test [9], 0.209 µM (active).
As to `O=c1ccn([C@@H]2O[C@H](CO)[C@@H](O)[C@H]2O)c(=O)[nH]1`, the activation in [1] was 10.3%. The Potency entry in test [2], in test [3], in test [5], in test [6], in [7] and in test [8] was “inactive” in each case. The Potency entry in test [9] is “inactive”. Also, the viability in [4] is 115%.
For `N#C[C@@H]1C[C@@H]2C[C@@H]2N1C(=O)[C@@H](N)C12CC3CC(CC(O)(C3)C1)C2`, in test [1], the activation was -3%. For the same molecule, the Potency entry in test [2], in [3], in [5] and in [6] was “inactive” throughout. For the same molecule, the viability in test [4] is 110%. For the same molecule, the Potency in test [9] is 14.8 µM (active).
Consider `CN1C(=O)C(Cc2c[nH]c3ccccc23)NC1=S` (stereo not drawn), for which the activation in [1] was 23.7%. Further, the Potency result in test [2], in [3], in [5], in test [6], in test [8] and in test [9] was “inactive” throughout. In test [4], the viability is 99.6%.
Take `CC#CC(=O)N1CCC[C@H]1c1nc(-c2ccc(C(=O)Nc3ccccn3)cc2)c2c(N)nccn12`: in [1], the activation is 15.7%. In addition, the Potency entry in test [2], in test [3], in [5], in [6], in [7] and in test [9] was “inactive” in each case. Further, in test [4], the viability is 96.5%.
Regarding `O=C(Nc1ccc(F)c(C(F)(F)F)c1)Nc1nnc(-c2ccncc2)s1`, the activation in test [1] was -20.5% and 5%. Further, the Potency entry in [2], in test [3], in test [5], in [6], in test [7] and in [8] was “inactive” throughout. The Potency entry in test [9] is “inactive”. For the same molecule, the viability in test [4] is 100%.
Consider `CCCn1c(=O)c2[nH]c(-c3cnn(Cc4cccc(C(F)(F)F)c4)c3)nc2n(CC)c1=O`, for which the activation in test [1] is 0.955%. Moreover, the Potency entry in test [2], in test [3], in [5], in test [10], in [7] and in test [8] was “inactive” each time. Further, the Potency result in [9] was “inactive”. The viability in [4] is 114%.
Take `COc1cc(CNC(=O)CCCC/C=C/C(C)C)ccc1O`: in test [1], the activation was -7.14%. For the same molecule, the Potency result in test [2], in test [3] and in [5] was “inactive” each time. Further, the values for the Potency in [4], in test [6] and in [9] were 14.8 µM (active), 6.61 µM (active) and 10.5 µM (active), respectively.
Consider `Nc1ccn([C@@H]2O[C@H](CO)[C@@H](O)C2(F)F)c(=O)n1`, for which the activation in test [1] was -26.8% and -6.68%. In addition, the Potency result in [2] and in test [3] was “inactive” each time. The Potency in [4] is 0.0235 µM (active); in test [5], 0.0105 µM (active); in test [6], 0.0372 µM (active); in test [7] it was 0.0186 µM (active); in test [8] it was 0.0132 µM (active); in test [9] it was 0.0209 µM (active).
Regarding `COc1ccc(-c2c(C)nn3c(NCCN4CCOCC4)cc(C)nc23)cc1OC`, in test [1], the activation was 7%. Also, the Potency result in test [2], in [3], in test [5] and in [7] was “inactive” throughout. Moreover, the viability in test [4] was 88.4%. Further, the Potency in test [6] was 20.9 µM (active).
Regarding `COc1cc2nccc(Oc3ccc(NC(=O)NC4CC4)c(Cl)c3)c2cc1C(N)=O`, the Potency in [1] is 26.9 µM (active); in test [4] it was 18.6 µM (active); in test [10] it was 2.09 µM (active); in test [6] it was 9.34 µM (active); in test [8], 20.9 µM (active). Also, the Potency result in test [2], in test [3] and in test [9] was “inactive” each time.
For the molecule `CNC(=O)c1c(-c2ccc(F)cc2)oc2cc(N(CCO)S(C)(=O)=O)c(C3CC3)cc12`, the activation in test [1] was -6.02% and -15.2%. Moreover, the Potency entry in test [2], in test [3], in [10], in [6], in [7] and in [8] was “inactive” each time. For the same molecule, the Potency result in test [9] was “inactive”. In test [4], the viability is 119%.
Regarding `CC[C@H](C)C(=O)O[C@H]1C[C@@H](C)C=C2C=C[C@H](C)[C@H](CC[C@@H]3C[C@@H](O)CC(=O)O3)[C@H]21`, the activation in test [1] is -14.1% and 11.5% and 5.34%. Also, the Potency entry in [2], in test [3] and in test [9] was “inactive” in each case. Besides, the viability in [4] is 109%. For the same molecule, the values for the Potency in test [10], in test [6] and in test [7] were 10.5 µM (active), 5.9 µM (active) and 9.34 µM (active), respectively.
